Assay results from PubChem BioAssay.
Unmarked numbers belong to inactive results. The rule behind the calls is not given here.

Target: Pantothenate synthetase (Mycobacterium tuberculosis (strain ATCC 25618 / H37Rv)) (UniProt P9WIL5)
Experiment: Recombinant Mtb pantothenate synthetase (PanC) inhibitors, coupled enzyme, confirmatory (AID 375);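 note: 0% = full reaction with vehicle and 100% = no enzyme background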
Settings: coupled enzyme assay; at 10 µM, active compounds read high

Sequence of Pantothenate synthetase (Mycobacterium tuberculosis (strain ATCC 25618 / H37Rv)) (P9WIL5 whole entry, looked up): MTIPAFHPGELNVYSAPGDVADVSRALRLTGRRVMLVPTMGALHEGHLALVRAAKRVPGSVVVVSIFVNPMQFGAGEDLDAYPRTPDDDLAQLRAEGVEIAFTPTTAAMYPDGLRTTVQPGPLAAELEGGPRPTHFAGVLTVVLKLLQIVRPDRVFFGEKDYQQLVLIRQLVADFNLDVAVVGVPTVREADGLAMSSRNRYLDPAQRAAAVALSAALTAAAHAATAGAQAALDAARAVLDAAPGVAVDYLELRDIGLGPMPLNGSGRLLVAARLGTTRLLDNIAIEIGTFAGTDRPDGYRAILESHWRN

SMILES | inhibition
COc1ccccc1N1C(=O)CC(Sc2nc(C)cc(C)n2)C1=O (stereo not given) | 0%
C#CCN(C)Cc1ccccc1 | 3%
Cc1cc(C)n(-c2ccc(C(=O)Nc3ccc4c(c3)OCCO4)cc2)n1 | 2%
CCCc1cc(-c2n[nH]c(C)c2-c2ccc(C(=O)OCC)o2)c(O)cc1O | 6%
O=S(=O)(NCc1cccnc1)c1cccc2nsnc12 | 12%
CCOC(=O)Cc1nnc2c(Nc3ccc(C)cc3)nc3nonc3n12 | 1%
Clc1ccc(Cl)c(-c2nn3c(Cn4cnc5ccccc54)nnc3s2)c1 | 0%
CC(O)c1nc2ccccc2n1C1CCCCC1 (stereo not given) | 0%
CCCCC(=O)Nc1ccc(NC(=O)C2CC2)nc1 | 2%
CCOC(=O)c1[nH]c2ccc(Br)cc2c1NC(=O)CCN1CCC(C(=O)OCC)CC1 | 0%
Cc1c(C2Nc3ccccc3NC3=C2C(=O)CC(C)(C)C3)cnn1C (stereo not given) | 2%
O=S(=O)(NC1CCCC1)c1ccccc1Cl | 0%
Cc1ccc(S(=O)(=O)N2C(=O)CCC2C(=O)Nc2ccc3c(c2)OCCO3)cc1 (stereo not given) | 0%
Cc1cc(OCC(O)CN2CCN(CCO)CC2)ccc1C(C)C (stereo not given) | 8%
COc1ccc(C(=O)CN2C(=O)NC3(CCCc4ccccc43)C2=O)cc1OC (stereo not given) | 0%
O=S(=O)(c1ccc(OCC(O)CN2CCN(c3ccccc3)CC2)cc1)N1CCOCC1 (stereo not given) | 7%
CC(=O)Nc1sc2c(c1CN1CCN(c3ccccn3)CC1)CCCC2 | 2%
O=C(O)c1ccccc1S | 0%
Cc1cc(NC(=O)c2ccc3nc(-c4ccccc4)c(-c4ccccc4)nc3c2)no1 | 0%
O=C(NCc1ccccc1)C1CCCN1S(=O)(=O)c1cccc2cccnc12 (stereo not given) | 0%

SMILES | inhibition
O=S(=O)(c1cccc2cnccc12)N1CCCNCC1 | 3%
O=C(CP(=O)(CO)CO)c1ccc(Cl)cc1 | 0%
CCn1c(=O)c(C(=O)NCc2ccc(OC)cc2)c(O)c2ccccc21 | 3%
CCCc1[nH]nc2c1C(c1cn[nH]c1-c1ccc(F)cc1)C(C#N)=C(N)O2 (stereo not given) | 10%
CC(C)N(Cc1nc(-c2ccc(Cl)cc2)no1)C(=O)CN(C)S(=O)(=O)c1ccc(Cl)cc1 | 0%
COC(=O)c1cn(-c2ccccc2)nc1C(=O)OC | 2%
N=c1sc2ccccc2n1-c1ccccc1 | 3%
COc1ccc(C(=O)Nc2ccccc2C(=O)NCCN2CCOCC2)cc1 | 0%
O=C(NCc1ccc(Cl)cc1)c1ccc(COCC(F)(F)F)o1 | 0%
Cc1ccccc1Nc1cc2ccccc2c(=O)[nH]1 | 2%
CC(=O)Nc1cccc(-c2nnc(-c3ccccc3)o2)c1 | 4%
CCOC(=O)N1CCN(C(=O)C(NS(=O)(=O)c2cccc3nsnc23)c2ccccc2)CC1 (stereo not given) | 0%
CS(=O)(=O)Nc1ccccc1C(=O)O | 0%
CN(C)S(=O)(=O)Nc1ccc(Br)cc1F | 0%
O=C(NCc1ccc(F)cc1)c1cc2ccccn2n1 | 1%
Cc1nnc(N(C)C(=O)c2cccnc2)s1 | 0%
Cc1ccc(S(=O)(=O)N(C)Cc2cc3ccccc3[nH]c2=O)cc1 | 0%
N#CC1=C(N)N(c2ccc(Oc3ccccc3)cc2)C(=O)C1 | 2%
COc1cccc(NC(=O)COC(=O)c2ccco2)c1 | 0%
CC(Oc1ccccc1)C(=O)NC1CCN(Cc2ccccc2)CC1 (stereo not given) | 7%
